Results taken from PubChem BioAssay AID720706 (Broad Institute, 2013).
In all, about 350,000 compounds went through this assay and about 5,500 (1.6%) were called active.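 Rule for the calls: active = significant combined selectivity score with lowered wild-type GFP, culture density cut under 30%, mutant RFP and density less affected; inactive = any of these conditions unmet.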 Only a selection was taken, and actives are over-represented in it overall.

Test: reduced GFP signal of wild-type E. coli, primary screen, bacterial rRNA inhibitor project, GFP/RFP fluorescence, OD600, single point (AID 720706)
Conditions: E. coli WT GFP vs humanized-ribosome RFP mutants, 24 h; GFP signal change (wild-type ribosome): stronger effect = lower value, DMSO median 0, no signal -100; OD600 change: measured here: OD600 growth, DMSO median 0, no signal -100; RFP signal change: measured here: RFP humanized mutant strains, DMSO median 0, no signal -100, concentration not given here

Compound	GFP signal change (wild-type ribosome)	OD600 change [%]	RFP signal change [%]
O=C(C[C@H]1C[C@H]2c3cc(NC(=O)NC4CCCC4)ccc3O[C@H]2[C@@H](CO)O1)NCc1ccc(-c2ccccc2)cc1	-1.74% (inactive)	-6.28	2.06
CNC(=O)c1ccsc1NC(=O)c1ccc(S(=O)(=O)N2CCc3ccccc32)cc1	-14% (active)	-3.21	-0.575
CCCNC(=O)N1CC(=O)N2[C@@H](CO)[C@H](c3ccc(-c4ccc(C)cc4)cc3)[C@@H]2C1	2.33% (inactive)	1.16	-7.67
COCCn1c(SCC(=O)Nc2ccc(F)cc2F)nc2c(c1=O)SCC2	0.103% (inactive)	-1.78	-3.71
CO[C@H]1CN(C)C(=O)c2cc(NC(=O)c3cnccn3)ccc2OC[C@@H](C)N(CC2CC2)C[C@@H]1C	1.98% (inactive)	-3.03	-2.31
O=C1COc2ccc(C(=O)COC(=O)C3CC(O)CN3S(=O)(=O)c3ccc(Cl)cc3)cc2N1 (stereo not drawn)	-11.8% (inactive)	-8.3	1.61
C[C@H](CO)N1C[C@H](C)[C@@H](CN(C)C(=O)Nc2cccc(F)c2)OCc2ccccc2-c2ccccc2C1=O	-0.679% (inactive)	-1.43	0.291
Cc1ccc(S(=O)(=O)CCC(=O)OCc2ccccc2)cc1	0.84% (inactive)	1.2	2.56
CCOC(=O)N1CCN(C(=O)c2ccccc2N(Cc2ccccc2)S(=O)(=O)c2ccc(OC)cc2)CC1	-25.8% (active)	-20.1	0.913
COc1cccc(CN(C)C[C@H]2OCc3ccccc3-c3c(n(C)c4ccccc34)C(=O)N([C@@H](C)CO)C[C@@H]2C)c1	-21.2% (inactive)	-41.4	18.9
C[C@@H]1CN([C@H](C)CO)C(=O)c2cccc(NC(=O)CCCCCC(=O)Nc3ccccc3N)c2O[C@H]1CN(C)CC1CCCCC1	-16.1% (inactive)	-30.3	-6.11
COc1ccc(Cn2c(=O)oc3ccccc32)cc1	-5.68% (inactive)	1.5	2.85
O=C(Nc1nnc(Cc2ccccc2)s1)c1cnccn1	13.9% (inactive)	13.3	1.31
COc1ccc(S(=O)(=O)NC(C)C(=O)NCc2ccncc2)cc1Cl (stereo not drawn)	2.54% (inactive)	0.925	-2.25
Cc1noc(C)c1S(=O)(=O)Nc1ccc2c(c1)C(=O)N([C@H](C)CO)C[C@H](C)[C@H](CN(C)C(=O)CCC(F)(F)F)OCCCC[C@H](C)O2	-2.98% (inactive)	-4.46	0.03
CCOc1ccccc1NC(=O)C1CCN(S(=O)(=O)c2c(C)nn(C)c2C)CC1	3.06% (inactive)	-0.4	-2.77

Compound	GFP signal change (wild-type ribosome)	OD600 change [%]	RFP signal change [%]
COc1ccc(/C=C/C(=O)Nc2ccc(C34CC5CC(CC(O)(C5)C3)C4)cc2)cc1OC	-3.43% (inactive)	-9.24	7.24
COc1ccc(CN2CCN(Cc3ccc(OC)c(OC)c3OC)CC2)cc1	13.2% (inactive)	19.1	-0.244
C[C@@H]1CCCCO[C@H](CN(C)C(=O)NC2CCCCC2)[C@H](C)CN([C@@H](C)CO)C(=O)c2cc(NC(=O)C3CCCCC3)ccc2O1	-5.13% (inactive)	-0.493	-3.14
COC(=O)c1c(C)oc(C)c1S(=O)(=O)Nc1ccc(C(C)C)cc1	-28.4% (active)	-12.4	-2.19
CO[C@H]1CN(C)C(=O)c2cc(NC(=O)C3CCCC3)ccc2OC[C@@H](C)N(C(=O)CC2CC2)C[C@@H]1C	-2.32% (inactive)	-1.4	-2.08
Cc1ccc(S(=O)(=O)N(C)C[C@@H]2OCCCC[C@@H](C)Oc3ccc(NC(=O)C4CCCCC4)cc3C(=O)N([C@H](C)CO)C[C@H]2C)cc1	-2.75% (inactive)	-2.24	1.84
O=C(NCCS(=O)(=O)N1CCN(c2ccccc2)CC1)c1cc(=O)c2ccccc2o1	1.78% (inactive)	2.38	-0.491
COc1ccc2c3c([nH]c2c1)[C@@H](CO)N(C(C)=O)CC31CCN(Cc2ccccc2Cl)CC1	-2.42% (inactive)	-9.54	4.49
O=C(CCCO)N/N=C/c1cc(Br)ccc1O	-15.6% (active)	11.6	1.76
CC(C)(C)C(=O)OCc1nc(-c2ccc(O)c(O)c2)cs1	-25.8% (active)	-12.7	-1.12
COc1cccc(-c2noc(C3CCCN(C(=O)c4ccc(F)cc4)C3)n2)c1 (stereo not drawn)	-16% (inactive)	-14.3	1.71
COc1ccccc1N1CCN(C(=O)c2cc3c(-c4ccc(Cl)cc4)nn(C)c3s2)CC1	0.925% (inactive)	11.2	2.25
C[C@@H]1CN([C@H](C)CO)C(=O)c2cc(NS(=O)(=O)c3ccc(F)cc3)ccc2O[C@@H]1CN(C)S(C)(=O)=O	3.23% (inactive)	5.12	-0.699
COC(=O)C[C@H]1C[C@H]2c3cc(NC(=O)NC4CCCCC4)ccc3O[C@H]2[C@H](CO)O1	3.18% (inactive)	0.77	1.45
O=C(C1CCCC1)N1CC(=O)N2[C@@H](CO)[C@H](c3ccc(C#CC4CCCC4)cc3)[C@@H]2C1	-40.8% (inactive)	-65.7	1.78
